The record followed here is PubChem BioAssay (EPA / NIEHS).

For assay [1], the target named is human Adenosine A2a Receptor (AdoRA2a), ADORA2A (gene 135) (UniProt P29274). The assay can be described thus: NVS_GPCR_hAdoRA2a: NovaScreen (NVS) G Protein-Coupled Receptor Assay for human Adenosine A2a Receptor (AdoRA2a) (AID 2283256). The method, boiled down:
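Cell-free radioligand binding on membranes from HEK293 expressing the receptor; competitive displacement read 1.5 h after dosing by filter-based scintillation counting. Primary screen in duplicate at 25 uM; actives followed in concentration series, with DMSO as baseline.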

Assay [2] concerns the target D(1A) dopamine receptor (Homo sapiens) (UniProt P21728). The assay can be described thus: NVS_GPCR_hDRD1: NovaScreen (NVS) G Protein-Coupled Receptor Assay for human Dopamine Receptor D1 (DRD1) (AID 2283269). The method, boiled down:
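Cell-free radioligand binding to human DRD1 from HEK293 membranes, read 1 h after dosing by filter-based scintillation counting. Loss of signal versus DMSO baseline marks displacement. Primary screen at 25 uM single concentration in duplicate; actives followed up in concentration series.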

Assay [3] addresses guinea pig Opioid, Kappa 1 Receptor (OpiateK), OPRK1 (gene 100135587) (UniProt P41144). The assay can be described thus: NVS_GPCR_gOpiateK: NovaScreen (NVS) G Protein-Coupled Receptor Assay for guinea pig Opioid, Kappa 1 Receptor (OpiateK) (AID 2283252).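 Further: radioligand displacement from kappa opioid receptor in guinea pig cerebellar membranes; active means reduced radioligand binding relative to DMSO.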 A digest of the protocol:
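Guinea pig cerebellar membranes were incubated with a radioligand for 2 h after compound addition; bound radioactivity was read by filter-based scintillation counting. Loss of specific binding relative to DMSO baseline defined activity; primary screen at 25 uM in duplicate.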

Assay [4] deals with Muscarinic acetylcholine receptor M2 (Homo sapiens) (UniProt P08172). The assay can be described thus: NVS_GPCR_hM2: NovaScreen (NVS) G Protein-Coupled Receptor Assay for human Muscarinic, M2 Receptor (AID 2283273). A digest of the protocol:
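Cell-free radioligand binding using membranes from CHO cells expressing the receptor; filter-based scintillation counting after 1 hour of compound exposure. Loss of specific binding relative to DMSO baseline; primary screen at 25 uM in duplicate, actives then run in concentration series.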

For assay [5], the target named is human Thromboxane A2 Receptor (TXA2), TBXA2R (gene 6915) (UniProt P21731). The assay can be described thus: NVS_GPCR_hTXA2: NovaScreen (NVS) G Protein-Coupled Receptor Assay for human Thromboxane A2 Receptor (TXA2) (AID 2283282).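 Further: actives reduce bound radioligand signal relative to DMSO baseline.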 A digest of the protocol:
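Screening ran at 25 uM in duplicate, with concentration series for confirmed actives. Each test measures radioligand binding to human platelet protein after 1 h, cell-free, using filter-based scintillation detection of signal loss relative to DMSO.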

Assay [6] deals with human Adenosine A1 Receptor (AdoRA1), ADORA1 (gene 134) (UniProt P30542). The assay can be described thus: NVS_GPCR_hAdoRA1: NovaScreen (NVS) G Protein-Coupled Receptor Assay for human Adenosine A1 Receptor (AdoRA1) (AID 2283254). The method, boiled down:
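Membranes from human cortical tissue were incubated with radioligand and test chemical for 1 hour, then filtered and counted. Activity was taken as signal loss relative to DMSO, screened at 25 uM in duplicate before concentration-response follow-up.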

Assay [7] addresses guinea pig Leukotriene D4 Receptor (LTD4), CYSLTR1 (gene 100135514) (UniProt Q2NNR5). The assay can be described thus: NVS_GPCR_gLTD4: NovaScreen (NVS) G Protein-Coupled Receptor Assay for guinea pig Leukotriene D4 Receptor (LTD4) (AID 2283248). A digest of the protocol:
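Radioligand displacement on guinea pig lung membranes, 1 h incubation, filtration and scintillation counting; DMSO as negative control. Duplicate 25 uM primary screen, then singleton concentration-response up to 50 uM.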

Assay [8] addresses human Neurokinin, NK2 Receptor, TACR2 (gene 6865) (UniProt P21452). The assay can be described thus: NVS_GPCR_hNK2: NovaScreen (NVS) G Protein-Coupled Receptor Assay for human Neurokinin, NK2 Receptor (AID 2283278).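 Further: actives reduce bound radioligand signal relative to DMSO baseline.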 The method, boiled down: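 CHO-derived membrane protein, radioligand displacement, filter scintillation read at 4 h post-dose. Single-point 25 uM in duplicate, then concentration series for actives; DMSO as negative control.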

Assay [9] has as its target human Phosphodiesterase 10 (PDE10), PDE10A (gene 10846) (UniProt Q9Y233). The assay can be described thus: NVS_ENZ_hPDE10: NovaScreen (NVS) Enzymatic Assay for human Phosphodiesterase 10 (PDE10) (AID 2283195). The method, boiled down:
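Fluorescence/mobility-shift readout of PDE10A enzyme activity, taken 1 h post-dosing. Primary screen in duplicate at 25 uM; actives (e.g. ≥30% inhibition) retested as singleton concentration-response, top concentration 50 uM.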

The target of assay [10] is sheep Cyclooxygenase-1 (Cox1), PTGS1 (gene 443551) (UniProt P05979). The assay can be described thus: NVS_ENZ_oCOX1: NovaScreen (NVS) Enzymatic Assay for sheep Cyclooxygenase-1 (Cox1) (AID 2283239).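 Further: actives reduce cyclooxygenase activity so potencies are for inhibitors.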 A digest of the protocol:
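Tested in duplicate at 25 uM, then in concentration series if active, against seminal vesicle extract from sheep. Enzyme activity was measured colorimetrically at 0.66 hour and normalised to DMSO.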

Assay [11] has as its target sheep Cyclooxygenase-2 (Cox2), PTGS2 (gene 443460) (UniProt P79208). The assay can be described thus: NVS_ENZ_oCOX2: NovaScreen (NVS) Enzymatic Assay for sheep Cyclooxygenase-2 (Cox2) (AID 2283231). A digest of the protocol:
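Colorimetric absorbance read-out of COX activity, taken 0.66 hour post-dosing, using native protein from sheep placenta. Single-concentration duplicate screen (25 uM), then singleton concentration-response up to 50 uM for actives.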

The target of assay [12] is human Endothelin Receptor Type A (ETA), EDNRA (gene 1909) (UniProt P25101). The assay can be described thus: NVS_GPCR_hETA: NovaScreen (NVS) G Protein-Coupled Receptor Assay for human Endothelin Receptor Type A (ETA) (AID 2283265). The method, boiled down: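 Cell-free radioligand displacement using SH-SY5Y-derived protein, 3 h incubation, filter-based scintillation counting. Primary screen in duplicate at 25 uM; actives then run in concentration-response up to 50 uM; loss of binding fitted versus DMSO.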

For assay [13], the target named is human Orphanin, Opioid Related Nociceptin Receptor 1 (ORL1), OPRL1 (gene 4987) (UniProt P41146). The assay can be described thus: NVS_GPCR_hORL1: NovaScreen (NVS) G Protein-Coupled Receptor Assay for human Orphanin, Opioid Related Nociceptin Receptor 1 (ORL1) (AID 2283283). The method, boiled down: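 Filter-based radioligand displacement with receptor extracted from HEK293 cells, read 1 hour after dosing by scintillation counting. Duplicate single-point screen at 25 uM; qualifying chemicals then run in concentration-response to 50 uM, analysed relative to DMSO.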

The target in assay [14] is human Phosphoinositide 3-kinase alpha (PI3Ka), PIK3CA (gene 5290) (UniProt P42336). The assay can be described thus: NVS_ENZ_hPI3Ka: NovaScreen (NVS) Enzymatic Assay for human Phosphoinositide 3-kinase alpha (PI3Ka) (AID 2283196). A digest of the protocol:
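Fluorescence/mobility-shift readout of substrate conversion by recombinant enzyme, 1 h post-dosing. Primary screen in duplicate at 25 uM; actives (e.g. ≥30% inhibition) retested in singleton concentration-response, top concentration 50 uM.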

Results filed as inconclusive are left out. Active and inactive are the calls of the source. How the source made its calls: active means hit-call score of the fitted dose curve at least 0.9, where 1 is the maximum; inconclusive means response in the unintended direction; inactive means score below 0.9.

Sequence of D(1A) dopamine receptor (Homo sapiens) (P21728 whole entry, looked up): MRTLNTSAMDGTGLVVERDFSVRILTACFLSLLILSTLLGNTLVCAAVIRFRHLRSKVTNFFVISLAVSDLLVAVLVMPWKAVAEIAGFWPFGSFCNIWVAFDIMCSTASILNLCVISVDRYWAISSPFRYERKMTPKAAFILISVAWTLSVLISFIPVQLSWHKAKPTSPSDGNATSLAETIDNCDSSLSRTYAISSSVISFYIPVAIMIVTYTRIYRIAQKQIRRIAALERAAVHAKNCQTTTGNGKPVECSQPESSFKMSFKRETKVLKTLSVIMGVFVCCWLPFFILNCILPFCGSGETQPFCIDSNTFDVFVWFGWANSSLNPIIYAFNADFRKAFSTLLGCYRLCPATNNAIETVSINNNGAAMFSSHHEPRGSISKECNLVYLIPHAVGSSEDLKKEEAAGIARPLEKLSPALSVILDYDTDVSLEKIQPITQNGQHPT
Sequence of human Phosphodiesterase 10 (PDE10), PDE10A (gene 10846) (Q9Y233 whole entry, looked up): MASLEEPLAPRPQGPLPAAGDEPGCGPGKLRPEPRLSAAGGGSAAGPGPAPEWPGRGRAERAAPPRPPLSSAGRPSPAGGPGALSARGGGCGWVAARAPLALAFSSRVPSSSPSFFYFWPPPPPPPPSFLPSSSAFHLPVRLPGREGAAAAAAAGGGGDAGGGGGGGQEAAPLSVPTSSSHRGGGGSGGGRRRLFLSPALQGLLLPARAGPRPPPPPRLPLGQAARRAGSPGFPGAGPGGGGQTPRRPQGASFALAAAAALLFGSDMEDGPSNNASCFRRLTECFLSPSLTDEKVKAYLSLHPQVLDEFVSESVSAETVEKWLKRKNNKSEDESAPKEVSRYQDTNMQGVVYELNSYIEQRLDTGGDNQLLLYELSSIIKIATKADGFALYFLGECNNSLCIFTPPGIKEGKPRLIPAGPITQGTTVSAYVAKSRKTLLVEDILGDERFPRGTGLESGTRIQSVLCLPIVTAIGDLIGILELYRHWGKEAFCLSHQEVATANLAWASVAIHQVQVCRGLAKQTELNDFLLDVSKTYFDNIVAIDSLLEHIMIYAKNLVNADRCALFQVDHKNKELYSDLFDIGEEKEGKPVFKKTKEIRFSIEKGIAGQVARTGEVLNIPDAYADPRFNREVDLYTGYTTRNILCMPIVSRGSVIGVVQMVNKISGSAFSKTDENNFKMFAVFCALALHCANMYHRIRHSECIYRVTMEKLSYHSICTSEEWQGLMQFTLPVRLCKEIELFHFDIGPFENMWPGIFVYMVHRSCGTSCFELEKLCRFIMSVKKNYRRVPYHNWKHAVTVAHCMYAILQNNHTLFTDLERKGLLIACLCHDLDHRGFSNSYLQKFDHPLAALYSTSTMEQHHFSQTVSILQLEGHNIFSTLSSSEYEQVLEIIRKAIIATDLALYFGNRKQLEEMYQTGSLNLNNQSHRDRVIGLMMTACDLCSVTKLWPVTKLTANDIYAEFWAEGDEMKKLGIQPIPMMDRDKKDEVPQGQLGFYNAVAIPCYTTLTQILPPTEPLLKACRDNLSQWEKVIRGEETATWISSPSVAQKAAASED
Sequence of human Thromboxane A2 Receptor (TXA2), TBXA2R (gene 6915) (P21731 whole entry, looked up): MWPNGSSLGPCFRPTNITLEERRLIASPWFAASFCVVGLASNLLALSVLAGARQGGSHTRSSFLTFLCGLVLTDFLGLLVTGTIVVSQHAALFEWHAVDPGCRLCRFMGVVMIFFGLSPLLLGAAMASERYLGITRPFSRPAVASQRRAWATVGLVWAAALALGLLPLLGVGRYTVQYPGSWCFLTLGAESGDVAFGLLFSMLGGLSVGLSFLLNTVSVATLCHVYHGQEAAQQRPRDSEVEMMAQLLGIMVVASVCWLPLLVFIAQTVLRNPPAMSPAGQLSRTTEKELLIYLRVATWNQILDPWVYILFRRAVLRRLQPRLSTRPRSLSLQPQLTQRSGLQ
Sequence of human Adenosine A1 Receptor (AdoRA1), ADORA1 (gene 134) (P30542 whole entry, looked up): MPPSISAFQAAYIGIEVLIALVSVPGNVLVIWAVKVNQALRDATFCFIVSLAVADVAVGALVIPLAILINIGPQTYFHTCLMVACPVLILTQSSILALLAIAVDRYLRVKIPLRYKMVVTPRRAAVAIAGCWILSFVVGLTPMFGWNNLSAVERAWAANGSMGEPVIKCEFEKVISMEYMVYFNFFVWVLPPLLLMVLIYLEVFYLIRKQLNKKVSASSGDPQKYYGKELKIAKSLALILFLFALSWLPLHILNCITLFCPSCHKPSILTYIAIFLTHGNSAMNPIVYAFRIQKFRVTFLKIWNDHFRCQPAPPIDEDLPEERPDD
Sequence of human Neurokinin, NK2 Receptor, TACR2 (gene 6865) (P21452 whole entry, looked up): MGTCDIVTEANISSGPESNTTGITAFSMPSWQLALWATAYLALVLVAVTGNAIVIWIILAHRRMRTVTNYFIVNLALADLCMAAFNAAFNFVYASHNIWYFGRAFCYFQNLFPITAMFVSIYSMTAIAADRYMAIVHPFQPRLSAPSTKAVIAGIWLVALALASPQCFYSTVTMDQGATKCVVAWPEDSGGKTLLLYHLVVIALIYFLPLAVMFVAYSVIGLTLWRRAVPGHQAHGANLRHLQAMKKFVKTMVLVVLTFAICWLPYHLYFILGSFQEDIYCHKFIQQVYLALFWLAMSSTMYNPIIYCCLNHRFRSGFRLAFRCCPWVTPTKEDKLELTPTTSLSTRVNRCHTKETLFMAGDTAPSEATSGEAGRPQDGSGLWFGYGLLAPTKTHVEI
Sequence of human Adenosine A2a Receptor (AdoRA2a), ADORA2A (gene 135) (P29274 whole entry, looked up): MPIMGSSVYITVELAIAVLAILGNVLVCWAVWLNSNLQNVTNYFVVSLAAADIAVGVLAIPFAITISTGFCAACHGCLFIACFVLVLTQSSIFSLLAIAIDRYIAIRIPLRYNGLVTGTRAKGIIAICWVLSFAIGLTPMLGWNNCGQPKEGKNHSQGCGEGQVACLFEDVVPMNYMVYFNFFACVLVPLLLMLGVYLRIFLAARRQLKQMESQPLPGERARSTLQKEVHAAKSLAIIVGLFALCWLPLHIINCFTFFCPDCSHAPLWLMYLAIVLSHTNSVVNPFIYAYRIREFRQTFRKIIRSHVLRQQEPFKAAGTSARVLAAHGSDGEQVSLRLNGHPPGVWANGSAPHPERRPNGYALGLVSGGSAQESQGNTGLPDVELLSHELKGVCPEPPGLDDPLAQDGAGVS
Sequence of guinea pig Opioid, Kappa 1 Receptor (OpiateK), OPRK1 (gene 100135587) (P41144 whole entry, looked up): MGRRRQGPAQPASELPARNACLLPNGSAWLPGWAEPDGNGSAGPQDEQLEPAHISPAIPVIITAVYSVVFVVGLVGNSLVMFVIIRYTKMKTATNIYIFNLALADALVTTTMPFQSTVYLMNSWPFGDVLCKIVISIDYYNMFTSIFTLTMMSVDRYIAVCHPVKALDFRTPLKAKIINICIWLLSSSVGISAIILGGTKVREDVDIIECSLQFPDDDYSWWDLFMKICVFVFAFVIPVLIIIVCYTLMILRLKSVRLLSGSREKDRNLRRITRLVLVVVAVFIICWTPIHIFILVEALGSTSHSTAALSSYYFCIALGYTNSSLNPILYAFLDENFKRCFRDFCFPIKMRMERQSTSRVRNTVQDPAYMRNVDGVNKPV
Sequence of sheep Cyclooxygenase-1 (Cox1), PTGS1 (gene 443551) (P05979 whole entry, looked up): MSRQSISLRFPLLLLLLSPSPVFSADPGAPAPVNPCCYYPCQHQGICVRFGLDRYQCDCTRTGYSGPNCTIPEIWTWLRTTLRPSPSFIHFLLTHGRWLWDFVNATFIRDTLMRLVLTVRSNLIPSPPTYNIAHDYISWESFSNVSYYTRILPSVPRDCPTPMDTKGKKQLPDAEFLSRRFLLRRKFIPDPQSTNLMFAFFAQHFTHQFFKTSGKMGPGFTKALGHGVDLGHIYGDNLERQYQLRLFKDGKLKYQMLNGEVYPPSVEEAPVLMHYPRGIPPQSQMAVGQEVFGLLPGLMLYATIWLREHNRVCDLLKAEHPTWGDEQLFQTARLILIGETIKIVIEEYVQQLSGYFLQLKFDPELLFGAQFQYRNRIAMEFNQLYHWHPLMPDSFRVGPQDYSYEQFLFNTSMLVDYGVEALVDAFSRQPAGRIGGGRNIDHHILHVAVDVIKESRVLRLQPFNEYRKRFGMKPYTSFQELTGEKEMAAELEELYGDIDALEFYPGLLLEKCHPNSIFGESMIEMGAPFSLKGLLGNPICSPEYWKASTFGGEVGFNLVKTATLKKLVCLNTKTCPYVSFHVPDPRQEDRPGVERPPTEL
Sequence of guinea pig Leukotriene D4 Receptor (LTD4), CYSLTR1 (gene 100135514) (Q2NNR5 whole entry, looked up): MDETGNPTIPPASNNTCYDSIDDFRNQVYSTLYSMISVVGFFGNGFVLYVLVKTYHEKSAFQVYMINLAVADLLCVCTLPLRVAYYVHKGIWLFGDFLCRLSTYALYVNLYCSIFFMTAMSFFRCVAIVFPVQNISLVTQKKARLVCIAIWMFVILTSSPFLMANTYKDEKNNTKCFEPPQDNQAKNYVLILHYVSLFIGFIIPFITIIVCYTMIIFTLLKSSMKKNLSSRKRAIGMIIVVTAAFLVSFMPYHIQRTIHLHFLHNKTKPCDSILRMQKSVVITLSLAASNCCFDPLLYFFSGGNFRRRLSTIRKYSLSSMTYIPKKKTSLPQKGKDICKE
Sequence of Muscarinic acetylcholine receptor M2 (Homo sapiens) (P08172 whole entry, looked up): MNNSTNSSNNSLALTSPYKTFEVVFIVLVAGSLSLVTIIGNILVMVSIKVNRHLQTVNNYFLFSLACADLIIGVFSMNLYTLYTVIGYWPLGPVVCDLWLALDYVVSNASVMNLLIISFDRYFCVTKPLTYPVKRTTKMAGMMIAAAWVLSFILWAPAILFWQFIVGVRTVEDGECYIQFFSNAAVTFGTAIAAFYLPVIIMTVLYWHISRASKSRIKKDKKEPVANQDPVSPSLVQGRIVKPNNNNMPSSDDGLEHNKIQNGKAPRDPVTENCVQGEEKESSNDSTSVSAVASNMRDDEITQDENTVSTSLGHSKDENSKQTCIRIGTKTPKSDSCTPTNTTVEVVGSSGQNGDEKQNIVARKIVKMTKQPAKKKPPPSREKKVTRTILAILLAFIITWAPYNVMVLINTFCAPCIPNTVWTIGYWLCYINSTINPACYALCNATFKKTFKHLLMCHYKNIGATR

For `Nc1c(Br)cc([N+](=O)[O-])cc1Br`, in assay [1], the outcome was inactive.
Consider `CN1CN(C)CN(C)C1`, for which the result in [2] was inactive.
Turning to `c1ccc(C[P+](c2ccccc2)(c2ccccc2)c2ccccc2)cc1`, the concentration at half-maximal activity (AC50) in assay [3] was 1.98 µM (active); in assay [4], 1.22 µM (active). Moreover, the compound was called inactive in [2] and in assay [5].
Take `Oc1ccc2c(c1)CCC2`: the call in assay [2] and in [5] was inactive.
Regarding `Cc1ccc(S(=O)(=O)C(I)I)cc1`, in [3], the outcome was inactive. The AC50 in [6] was 33.2 µM (active); in [2], 6.43 µM (active).
As to `CCC(C)CO` (configuration not stated), the call in assay [6] was inactive.
In the case of `C[C@]12CC[C@H]3C(=CCc4cc(O)ccc43)[C@@H]1CCC2=O`, the call in assay [7] was inactive.
Regarding `CCN(CC)c1ccc(N=Nc2ccccc2)cc1`, the call in assay [2] and in assay [8] was inactive.
As for `Brc1ccccn1`, the compound was classed as inactive in assay [9].
Consider `CC(C)CCCC(C)CCO` (configuration not stated), for which, in [10], the result was inactive.
As for `CC1=CC2C3C=CC(C3)C2C1C` (configuration not stated), the AC50 in assay [10] is 30.4 µM (active).
For the compound `Oc1ccc(C2(c3ccc(O)c(C4CCCCC4)c3)CCCCC2)cc1C1CCCCC1`, the outcome in assay [2] was inactive. Also, the AC50 in assay [4] was 8.57 µM (active); in [8], 16.2 µM (active).
In the case of `O=C1OC(=O)c2ccc3c4c(ccc1c24)C(=O)OC3=O`, in assay [8], the compound was classed as inactive.
As to `O=C(c1ccccc1)c1ccc(O)cc1O`, the call in [7], in assay [6] and in assay [5] was inactive. For the same compound, the AC50 in assay [1] was 29.7 µM (active).
Take `CCCCCCCCn1sc(Cl)c(Cl)c1=O`: the compound was classed as inactive in [11] and in assay [12]. For the same compound, the half-maximal activity concentration (AC50) in [13] is 16.5 µM (active).
For `OCCC(O)CO` (configuration not stated), the AC50 in [2] is 37.4 µM (active).
For the compound `C#CC(O)CCC` (configuration not stated), in assay [9], the compound was called inactive.
Regarding `O=C=Nc1cccc2c(N=C=O)cccc12`, the outcome in assay [2] was inactive. In assay [5], the AC50 is 0.672 µM (active).
Take `Cc1cc(O)c(C(C)(C)C)cc1C(C)(C)C`: in assay [14], the outcome was inactive.
Regarding `CCN(CC)c1ccc(C=O)cc1`, the AC50 in [5] is 4.65 µM (active).
Take `CCN(CC)c1ccc2c(c1)Oc1cc(N(CC)CC)ccc1C21OC(=O)c2ccccc21`: the compound was called inactive in assay [9] and in assay [5].
